Reference: PubChem BioAssay AID1159580 (chemical genetic matrix, 2015)
Out of some 5,500 compounds screened, about 2,000 (36%) were called active. About 18% were inconclusive and are not listed. No stated cut-off is given here; in the data, active means normalized growth mostly below about 0.91 (no sharp cut-off); inconclusive means no clear call, values can overlap the other calls; inactive means mostly above about 0.92. This is one part of the list.

Experiment: chemical genetic growth profiling, strain panel (AID 1159580);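 further: tested at 20 µM; growth read once vehicle control cultures reached saturation at 30 °C; 1 = growth at the plate median or of vehicle wells; lower values mean less growth of the strain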
Settings: growth OD

Measured: normalized growth

CC(=O)CCCCn1c(=O)c2c(ncn2C)n(C)c1=O
inactive: S. cerevisiae deletion strains, locus YJR066W, strain TOR1, hits give low values 0.958 | S. cerevisiae deletion strains, locus YJR075W, strain HOC1, hits give low values 1.01 | S. cerevisiae deletion strains, locus YKL009W, strain mrt4, hits give low values 0.994 | S. cerevisiae deletion strains, locus YKL068W, hits give low values 0.997 | S. cerevisiae deletion strains, locus YKL085W, strain MDH1 (second series), hits give low values 1 | S. cerevisiae deletion strains, locus YKL085W, strain MDH1, hits give low values 1 | S. cerevisiae deletion strains, locus YKL160W, strain elf1, hits give low values 1.02 | S. cerevisiae deletion strains, locus YKL190W, strain CNB1, hits give low values 1.02 | S. cerevisiae deletion strains, locus YKR001C, strain vps1, hits give low values 1.02 | S. cerevisiae deletion strains, locus YKR026C, strain gcn3, hits give low values 1.01 | S. cerevisiae deletion strains, locus YKR091W, strain srl3, hits give low values 1.01 | S. cerevisiae deletion strains, locus YLL001W, strain dnm1, hits give low values 1.01 | S. cerevisiae deletion strains, locus YLL026W, hits give low values 1.01 | S. cerevisiae deletion strains, locus YLL041C, strain sdh2, hits give low values 1.01 | S. cerevisiae deletion strains, locus YLR027C, strain aat2, hits give low values 1 | S. cerevisiae deletion strains, locus YLR039C, strain RIC1, hits give low values 1.03 | S. cerevisiae deletion strains, locus YLR058C, strain SHM2, hits give low values 1.02 | S. cerevisiae deletion strains, locus YLR102C, strain apc9, hits give low values 0.997 | S. cerevisiae deletion strains, locus YLR113W, strain HOG1, hits give low values 1 | S. cerevisiae deletion strains, locus YLR221C, strain rsa3, hits give low values 1.02 | S. cerevisiae deletion strains, locus YLR258W, strain gsy2, hits give low values 1.01 | S. cerevisiae deletion strains, locus YLR262C, strain YPT6 (second series), hits give low values 1.01 | S. cerevisiae deletion strains, locus YLR262C, strain YPT6, hits give low values 1.09 | S. cerevisiae deletion strains, locus YLR268W, strain sec22, hits give low values 1.01 | S. cerevisiae deletion strains, locus YLR320W, strain mms22, hits give low values 1.03 | S. cerevisiae deletion strains, locus YLR330W, strain CHS5, hits give low values 1.01 | S. cerevisiae deletion strains, locus YLR342W, strain FKS1 (second series), hits give low values 0.979 | S. cerevisiae deletion strains, locus YLR342W, strain FKS1, hits give low values 1.01 | S. cerevisiae deletion strains, locus YLR357W, strain rsc2, hits give low values 1.07 | S. cerevisiae deletion strains, locus YLR370C, strain arc18, hits give low values 1.02 | S. cerevisiae deletion strains, locus YLR371W, strain rom2, hits give low values 0.993 | S. cerevisiae deletion strains, locus YLR384C, strain iki3, hits give low values 1.02 | S. cerevisiae deletion strains, locus YLR418C, strain cdc73, hits give low values 0.982 | S. cerevisiae deletion strains, locus YML016C, strain PPZ1, hits give low values 1.02 | S. cerevisiae deletion strains, locus YML032C, strain rad52, hits give low values 0.997 | S. cerevisiae deletion strains, locus YML120C, strain ndi1, hits give low values 1.02 | S. cerevisiae deletion strains, locus YML124C, strain tub3, hits give low values 0.996 | S. cerevisiae deletion strains, locus YMR058W, strain fet3, hits give low values 1.02 | S. cerevisiae deletion strains, locus YMR078C, strain ctf18, hits give low values 0.996 | S. cerevisiae deletion strains, locus YMR125W, strain sto1, hits give low values 1.02 | S. cerevisiae deletion strains, locus YMR129W, hits give low values 1.01 | S. cerevisiae deletion strains, locus YMR205C, strain PFK2, hits give low values 1.04 | S. cerevisiae deletion strains, locus YMR223W, strain ubp8, hits give low values 0.975 | S. cerevisiae deletion strains, locus YMR231W, strain pep5, hits give low values 1.02 | S. cerevisiae deletion strains, locus YMR307W, strain GAS1, hits give low values 0.995 | S. cerevisiae deletion strains, locus YNL067W, strain RPL9B, hits give low values 1.04 | S. cerevisiae deletion strains, locus YNL071W, strain lat1, hits give low values 1.01 | S. cerevisiae deletion strains, locus YNL128W, strain TEP1, hits give low values 0.998 | S. cerevisiae deletion strains, locus YNL175C, strain NOP13, hits give low values 1.02 | S. cerevisiae deletion strains, locus YNL183C, strain NPR1, hits give low values 0.924 | S. cerevisiae deletion strains, locus YNL197C, strain WHI3, hits give low values 1.01 | S. cerevisiae deletion strains, locus YNL209W, strain ssb2, hits give low values 1.01 | S. cerevisiae deletion strains, locus YNL224C, strain SQS1, hits give low values 1 | S. cerevisiae deletion strains, locus YNL233W, strain BNI4, hits give low values 1.02 | S. cerevisiae deletion strains, locus YNL248C, strain rpa49, hits give low values 1.01 | S. cerevisiae deletion strains, locus YNL250W, strain rad50, hits give low values 1.02 | S. cerevisiae deletion strains, locus YNL271C, strain bni1, hits give low values 1 | S. cerevisiae deletion strains, locus YNL298W, strain CLA4, hits give low values 1 | S. cerevisiae deletion strains, locus YNL307C, strain MCK1, hits give low values 0.99 | S. cerevisiae deletion strains, locus YNL322C, strain KRE1 (second series), hits give low values 1.02 | S. cerevisiae deletion strains, locus YNL322C, strain KRE1, hits give low values 1.01 | S. cerevisiae deletion strains, locus YNR049C, strain mso1, hits give low values 1.01 | S. cerevisiae deletion strains, locus YNR052C, strain pop2, hits give low values 1.01 | S. cerevisiae deletion strains, locus YOL006C, strain TOP1, hits give low values 1.08 | S. cerevisiae deletion strains, locus YOL012C, strain htz1 1.51 | S. cerevisiae deletion strains, locus YOL147C, strain pex11, hits give low values 1 | S. cerevisiae deletion strains, locus YOR001W, strain rrp6, hits give low values 1.04 | S. cerevisiae deletion strains, locus YOR061W, strain CKA2, hits give low values 1.02 | S. cerevisiae deletion strains, locus YOR069W, strain VPS5, hits give low values 1.01 | S. cerevisiae deletion strains, locus YOR070C, strain gyp1, hits give low values 1.01 | S. cerevisiae deletion strains, locus YOR080W, strain dia2, hits give low values 1.02 | S. cerevisiae deletion strains, locus YOR083W, strain WHI5 (second series), hits give low values 1.05 | S. cerevisiae deletion strains, locus YOR083W, strain WHI5, hits give low values 1 | S. cerevisiae deletion strains, locus YOR106W, strain vam3, hits give low values 1.02 | S. cerevisiae deletion strains, locus YOR136W, strain idh2, hits give low values 0.996 | S. cerevisiae deletion strains, locus YOR144C, strain elg1, hits give low values 0.99 | S. cerevisiae deletion strains, locus YOR184W, strain ser1, hits give low values 0.999 | S. cerevisiae deletion strains, locus YOR231W, strain MKK1, hits give low values 0.977 | S. cerevisiae deletion strains, locus YOR265W, strain rbl2, hits give low values 1.01 | S. cerevisiae deletion strains, locus YOR270C, strain vph1, hits give low values 1.04 | S. cerevisiae deletion strains, locus YOR290C, strain snf2, hits give low values 1 | S. cerevisiae deletion strains, locus YOR316C, strain cot1, hits give low values 0.999 | S. cerevisiae deletion strains, locus YPL051W, strain arl3, hits give low values 1.01 | S. cerevisiae deletion strains, locus YPL055C, strain LGE1, hits give low values 1.04 | S. cerevisiae deletion strains, locus YPL078C, strain atp4, hits give low values 1.01 | S. cerevisiae deletion strains, locus YPL106C, strain sse1, hits give low values 1.03 | S. cerevisiae deletion strains, locus YPL240C, strain hsp82, hits give low values 1.01 | S. cerevisiae deletion strains, locus YPL241C, strain CIN2, hits give low values 1.01 | S. cerevisiae deletion strains, locus YPL256C, strain CLN2, hits give low values 0.958 | S. cerevisiae deletion strains, locus YPR119W, strain clb2, hits give low values 0.993 | S. cerevisiae deletion strains, locus YPR141C, strain kar3, hits give low values 0.991 | S. cerevisiae deletion strains, locus YPR163C, strain tif3, hits give low values 1 | S. cerevisiae deletion strains, locus YPR167C, strain met16, hits give low values 0.997 | S. cerevisiae deletion strains, strain wtn01, hits give low values 1 | S. cerevisiae strains, strain wild type, hits give low values 1.02
